Drawing on PubChem BioAssay (Tox21), this text covers Potency, outcome and activity change, negative = inhibition for eight compounds.

Several values for one entry are separate records, joined by “and”; a condition that tells them apart may be missing. Equal values may be shown once. Results filed as inconclusive are left out. Some structures have more than one record in an assay (separate samples or runs), and their calls can disagree. Activity calls are given as the source filed them. Unless noted, the call rests on the fitted dose curve; in most records, active means well fitted curve in the direction sought with a large enough effect in the repeat runs; inconclusive means weak or mixed curves; inactive means no such curve, though single readings can be large; an effect the other way counts as inactive or inconclusive.

The nature of assay [1]: qHTS assay to identify aromatase inhibitors - cell viability counter screen (AID 743084).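 Further: cells stimulated with testosterone during compound exposure; nearly all actives have a fitted effect of over 55% in size.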 Background: qHTS replaces the single test concentration by a dilution series.
Assay [2] addresses Aryl hydrocarbon receptor (Homo sapiens) (UniProt P35869). Kind of assay: qHTS assay to identify small molecule that activate the aryl hydrocarbon receptor (AhR) signaling pathway (AID 743085).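 Further: HG2L7.5c1 human HepG2 liver cells with stably integrated DRE-driven firefly reporter; series mostly up to about 70 µM; nearly all actives have a fitted effect of over 15% in size.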 Summed up: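 Steps: seed HepG2-AhR-luc cells; allow 5 h at 37C; pin-transfer test compound or vehicle; incubate 24 h at 37C; add viability dye (30 min, 37C) and read fluorescence; add luciferase substrate (30 min, RT) and read luminescence.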

The nature of assay [3]: qHTS assay to identify small molecule that activate the aryl hydrocarbon receptor (AhR) signaling pathway - cell viability counter screen (AID 743086). Further: series mostly up to about 70 µM; nearly all actives have a fitted effect of over 45% in size. The procedure, abridged: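 Cytotoxicity counter screen: CellTiter-Fluor signal (30 min, 37 C) in 4000 HepG2 cells/well carrying the DRE-luciferase reporter, following 24 h compound exposure at 37 C.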
Assay [4] deals with Peroxisome proliferator-activated receptor gamma (Homo sapiens) (UniProt P37231). Kind of assay: qHTS assay to identify small molecule agonists of the peroxisome proliferator-activated receptor gamma (PPARg) signaling pathway (AID 743094; active means well fitted activation curve with a large enough effect in the signal ratio in the repeat runs, not every such curve was filed as active; the % refers to the signal ratio). The procedure, abridged:
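Beta-lactamase FRET fluorescence was the read-out after a 1 h room-temperature substrate step, following 17 h compound treatment at 37C of HEK293H cells expressing a UAS-driven bla reporter responsive to PPARg.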

For assay [5] the target is unchanged. Kind of assay: qHTS assay to identify small molecule antagonists of the peroxisome proliferator-activated receptor gamma (PPARg) signaling pathway (AID 743191; calls by dose curve; further: series mostly up to about 63 µM; nearly all actives have a fitted effect of over 30% in size). The procedure, abridged: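 Beta-lactamase reporter under UAS control in HEK293H PPARg-bla cells; compound treatment 17 h at 37C. Read-out: fluorescence intensity after 1 h room-temperature incubation with LiveBLAzer B/G FRET substrate.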

Assay [6] in a line: qHTS assay for small molecule agonists of the antioxidant response element (ARE) signaling pathway (AID 743202; active means well fitted activation curve with a large enough effect in the signal ratio in the repeat runs, not every such curve was filed as active; the % refers to the signal ratio). The procedure, abridged: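 Quantitative high-throughput format in HepG2 cells bearing an integrated ARE-beta-lactamase reporter. Compound exposure lasted 16 h at 37 C, and fluorescence was read 2 h after adding LiveBLAzer B/G substrate at room temperature.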
The nature of assay [7]: qHTS assay for small molecule agonists of the antioxidant response element (ARE) signaling pathway - cell viability counter screen (AID 743203; calls by dose curve; further: nearly all actives have a fitted effect of over 55% in size). Summed up:
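HepG2 cells carrying ARE-driven beta-lactamase; 2,000 cells/well; 5 hrs plating; compound pinned from DMSO; 16 hrs 37C/5% CO2; CellTiter-Glo added; 30 min RT; luminescence.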

Assay [8] in a line: qHTS assay for small molecule activators of the heat shock response signaling pathway - cell viability counter screen (AID 743209). Further: nearly all actives have a fitted effect of over 50% in size. Further: potency means the concentration at half of the fitted maximal effect. Summed up: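 Luminescence from CellTiter-Glo, added after the beta-lactamase FRET read, gave the viability signal. Cells were HSE-bla HeLa treated with DMSO-dissolved compounds for 5 h at 37 C following overnight plating.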
Assay [9] is described as follows: qHTS assay for small molecule activators of the heat shock response signaling pathway (AID 743210; active means well fitted activation curve with a large enough effect in the signal ratio in the repeat runs, with a control signal flat, not every such curve was filed as active; the % refers to the signal ratio;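 further: HeLa cells with beta-lactamase reporter driven by heat shock elements; series mostly up to about 63 µM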). The procedure, abridged:
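HeLa HSE-bla cells, overnight plating; cpd in DMSO 5 h, 37 C; LiveBLAzer B/G FRET substrate 2.5 h RT; fluorescence intensity read.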

A short description of assay [10]: qHTS assay to identify small molecule agonists of the peroxisome proliferator-activated receptor delta (PPARd) signaling pathway - cell viability counter screen (AID 743211). Further: nearly all actives have a fitted effect of over 55% in size. Summed up:
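Viability of GeneBLAzer PPARd UAS-bla HEK293H cells was assessed after 17 h compound incubation at 37C, using CellTiter-Glo reagent added after the reporter read and luminescence recorded 30 min later.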

The target of assay [11] is Peroxisome proliferator-activated receptor delta (Homo sapiens) (UniProt Q03181). The experiment in a line: qHTS assay to identify small molecule agonists of the peroxisome proliferator-activated receptor delta (PPARd) signaling pathway (AID 743212; calls by dose curve). The procedure, abridged:
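HEK293H PPARd-bla cells; 5 h preincubation 37 C/5% CO2; compound (DMSO) 37 C; LiveBLAzer B/G FRET substrate 2 h RT; fluorescence intensity.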

Assay [12] can be described thus: qHTS assay to identify small molecule antagonists of the peroxisome proliferator-activated receptor delta (PPARd) signaling pathway - cell viability counter screen (AID 743213). Further: nearly all actives have a fitted effect of over 50% in size. Summed up: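 Luminescence from CellTiter-Glo, added after the bla read and incubated 30 min at room temperature, gives viability of HEK293H PPARd-bla cells exposed to compounds for 17 h at 37 C with 300 nM L165041.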

Assay [13] deals with Peroxisome proliferator-activated receptor delta (Homo sapiens) (UniProt Q03181). The experiment in a line: qHTS assay to identify small molecule antagonists of the peroxisome proliferator-activated receptor delta (PPARd) signaling pathway (AID 743215; active means well fitted inhibition curve with a large enough effect in the signal ratio in the repeat runs, not every such curve was filed as active; the % refers to the signal ratio;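 further: cells stimulated with agonist L165041 at 300 nM final during compound exposure; series mostly up to about 62 µM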). The procedure, abridged:
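Read-out is beta-lactamase FRET fluorescence, measured 2 h after substrate addition at room temperature. Beforehand, UAS-bla HEK293H cells carrying the PPARd reporter were exposed to compounds with L165041 at 300 nM final for 17 h at 37 C.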

Assay [14] is described as follows: qHTS assay to identify small molecule agonists of the farnesoid-X-receptor (FXR) signaling pathway - cell viability counter screen (AID 743218). Further: nearly all actives have a fitted effect of over 45% in size. Further: potency means the concentration at half of the fitted maximal effect. Summed up: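 HEK 293T FXR-bla cells; 5 h pre-incubation, 16 h compound exposure at 37 C; LiveBLAzer substrate 2 h RT, then CellTiter-Glo 30 min RT, luminescence.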
Assay [15] in a line: qHTS assay to identify small molecule antagonists of the farnesoid-X-receptor (FXR) signaling pathway - cell viability counter screen (AID 743221; active means well fitted cell-killing curve with a large enough effect in the repeat runs, not every such curve was filed as active; further: nearly all actives have a fitted effect of over 50% in size). Summed up:
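Quantitative HTS of the Tox21 10K library run in parallel with the beta-lactamase reporter read. HEK 293T cells carrying a UAS-driven bla reporter got compound and 50 uM CDCA (final) for 16 h; ATP-based luminescence followed.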

Assay [16] addresses Vitamin D3 receptor (Homo sapiens) (UniProt P11473). Kind of assay: qHTS assay to identify small molecule agonists of the vitamin D receptor (VDR) signaling pathway (AID 743222; calls by dose curve). Summed up:
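VDR-bla cells, 2,000/well; 4 h preincubation 37C; cpd (DMSO) 16 h; LiveBLAzer B/G substrate 2 h RT; fluorescence intensity read.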

Assay [17] has the same target. Kind of assay: qHTS assay to identify small molecule antagonists of the vitamin D receptor (VDR) signaling pathway (AID 743223; active means well fitted inhibition curve with a large enough effect in the signal ratio in the repeat runs, not every such curve was filed as active; the % refers to the signal ratio). Summed up: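 Fluorescence from LiveBLAzer B/G FRET substrate, read after 2 h at room temperature, reflects beta-lactamase reporter activity in VDR-bla cells treated 16 h at 37C with compounds and agonist 1alpha,25-dihydroxyvitamin D3 (3 nM final).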

Assay [18] has as its target Bile acid receptor (Homo sapiens) (UniProt Q96RI1). Kind of assay: qHTS assay to identify small molecule antagonists of the farnesoid-X-receptor (FXR) signaling pathway (AID 743217; active means well fitted inhibition curve with a large enough effect in the signal ratio in the repeat runs, not every such curve was filed as active; the % refers to the signal ratio). The procedure, abridged:
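HEK 293T FXR-UAS-bla, 5000 cells/well; compound + CDCA 50 uM final; 16 h, 37 °C; B/G FRET substrate 2 h RT; fluorescence.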

The target is the same in assay [19]. Kind of assay: qHTS assay to identify small molecule agonists of the farnesoid-X-receptor (FXR) signaling pathway (AID 743220; active means well fitted activation curve with a large enough effect in the signal ratio in the repeat runs, not every such curve was filed as active; the % refers to the signal ratio). The procedure, abridged: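 Beta-lactamase reporter under UAS control in GeneBLAzer FXR HEK 293T cells (5000/well) measured with LiveBLAzer FRET substrate after 2 h at room temperature. Compound exposure lasted 16 h at 37C.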
On the % scale 0 is the no-effect control and ±100 the full control effect.

Peroxisome proliferator-activated receptor delta (Homo sapiens), sequence (Q03181 whole entry, looked up): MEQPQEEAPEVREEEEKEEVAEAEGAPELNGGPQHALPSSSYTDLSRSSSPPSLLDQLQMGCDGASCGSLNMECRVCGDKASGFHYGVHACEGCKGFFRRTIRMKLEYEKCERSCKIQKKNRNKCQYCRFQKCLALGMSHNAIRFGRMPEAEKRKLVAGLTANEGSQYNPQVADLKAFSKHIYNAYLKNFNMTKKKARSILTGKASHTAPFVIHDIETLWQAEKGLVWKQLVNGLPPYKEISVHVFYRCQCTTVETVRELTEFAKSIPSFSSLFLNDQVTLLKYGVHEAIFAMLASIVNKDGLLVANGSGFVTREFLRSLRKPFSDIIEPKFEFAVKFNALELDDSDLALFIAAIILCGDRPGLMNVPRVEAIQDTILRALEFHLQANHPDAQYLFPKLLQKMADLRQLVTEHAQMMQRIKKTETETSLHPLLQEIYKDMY
Peroxisome proliferator-activated receptor gamma (Homo sapiens), sequence (P37231 whole entry, looked up): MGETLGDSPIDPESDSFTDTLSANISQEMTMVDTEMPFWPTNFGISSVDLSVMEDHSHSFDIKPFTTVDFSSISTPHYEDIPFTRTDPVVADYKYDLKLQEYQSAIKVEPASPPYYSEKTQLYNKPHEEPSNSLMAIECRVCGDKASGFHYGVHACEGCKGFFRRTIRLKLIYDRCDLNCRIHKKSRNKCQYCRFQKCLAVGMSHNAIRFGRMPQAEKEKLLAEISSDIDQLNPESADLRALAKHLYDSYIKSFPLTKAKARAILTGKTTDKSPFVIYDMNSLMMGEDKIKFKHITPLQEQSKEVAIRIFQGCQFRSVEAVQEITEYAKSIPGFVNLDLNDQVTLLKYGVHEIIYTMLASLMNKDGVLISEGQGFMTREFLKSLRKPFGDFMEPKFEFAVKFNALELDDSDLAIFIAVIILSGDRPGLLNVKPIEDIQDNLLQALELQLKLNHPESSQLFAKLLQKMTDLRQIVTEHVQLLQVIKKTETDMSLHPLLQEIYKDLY
Vitamin D3 receptor (Homo sapiens), sequence (P11473 whole entry, looked up): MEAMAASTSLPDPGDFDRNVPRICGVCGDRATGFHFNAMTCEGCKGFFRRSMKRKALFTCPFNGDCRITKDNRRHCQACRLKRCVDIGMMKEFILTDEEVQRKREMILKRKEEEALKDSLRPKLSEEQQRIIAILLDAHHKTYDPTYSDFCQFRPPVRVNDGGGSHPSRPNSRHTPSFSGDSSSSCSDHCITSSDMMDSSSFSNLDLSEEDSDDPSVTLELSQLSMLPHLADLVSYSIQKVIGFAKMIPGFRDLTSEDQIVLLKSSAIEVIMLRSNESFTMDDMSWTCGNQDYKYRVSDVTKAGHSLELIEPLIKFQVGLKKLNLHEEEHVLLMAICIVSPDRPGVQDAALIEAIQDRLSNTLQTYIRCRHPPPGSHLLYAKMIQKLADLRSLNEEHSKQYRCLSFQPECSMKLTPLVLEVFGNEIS
Bile acid receptor (Homo sapiens), sequence (Q96RI1 whole entry, looked up): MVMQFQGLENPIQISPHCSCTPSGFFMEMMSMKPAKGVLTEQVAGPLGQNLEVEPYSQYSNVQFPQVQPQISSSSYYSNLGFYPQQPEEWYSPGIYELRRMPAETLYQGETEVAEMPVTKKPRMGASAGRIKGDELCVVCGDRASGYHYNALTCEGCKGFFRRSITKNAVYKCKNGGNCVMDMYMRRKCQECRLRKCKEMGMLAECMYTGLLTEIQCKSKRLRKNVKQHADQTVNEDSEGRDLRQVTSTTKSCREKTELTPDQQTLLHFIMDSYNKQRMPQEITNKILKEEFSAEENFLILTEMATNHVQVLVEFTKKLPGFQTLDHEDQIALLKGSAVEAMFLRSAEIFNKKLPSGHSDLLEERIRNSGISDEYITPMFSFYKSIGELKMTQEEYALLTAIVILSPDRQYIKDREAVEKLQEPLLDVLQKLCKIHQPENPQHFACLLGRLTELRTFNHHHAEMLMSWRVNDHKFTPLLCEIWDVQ
Aryl hydrocarbon receptor (Homo sapiens), sequence (P35869 whole entry, looked up): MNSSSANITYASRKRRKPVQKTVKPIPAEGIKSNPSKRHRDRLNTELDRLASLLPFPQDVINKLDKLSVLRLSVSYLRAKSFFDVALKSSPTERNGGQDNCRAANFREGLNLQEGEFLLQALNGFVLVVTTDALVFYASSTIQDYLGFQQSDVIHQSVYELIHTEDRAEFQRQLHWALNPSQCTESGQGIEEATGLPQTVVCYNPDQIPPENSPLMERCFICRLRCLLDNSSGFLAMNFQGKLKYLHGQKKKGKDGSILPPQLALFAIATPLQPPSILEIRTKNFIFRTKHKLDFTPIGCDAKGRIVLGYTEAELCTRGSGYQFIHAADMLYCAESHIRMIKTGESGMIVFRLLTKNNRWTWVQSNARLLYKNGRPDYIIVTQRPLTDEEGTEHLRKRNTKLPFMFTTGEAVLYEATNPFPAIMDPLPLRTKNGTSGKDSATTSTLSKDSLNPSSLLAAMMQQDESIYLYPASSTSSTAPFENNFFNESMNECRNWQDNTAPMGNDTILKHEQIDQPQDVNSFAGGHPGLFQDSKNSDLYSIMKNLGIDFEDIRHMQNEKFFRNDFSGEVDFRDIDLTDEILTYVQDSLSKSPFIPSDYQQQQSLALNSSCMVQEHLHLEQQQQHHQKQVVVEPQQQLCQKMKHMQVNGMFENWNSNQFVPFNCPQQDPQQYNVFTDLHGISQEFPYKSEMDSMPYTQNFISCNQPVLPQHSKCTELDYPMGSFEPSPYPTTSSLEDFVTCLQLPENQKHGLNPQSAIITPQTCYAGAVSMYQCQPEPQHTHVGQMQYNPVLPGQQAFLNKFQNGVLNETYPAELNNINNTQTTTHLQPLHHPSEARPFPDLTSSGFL

Take `Cn1c([N+](=O)[O-])cnc1COC(N)=O`: the Potency result in assay [1], in [2], in assay [3], in [5], in [6] and in assay [7] was “inactive” throughout. Besides, the Potency result in assay [8], in [10], in [12], in assay [14], in assay [15] and in assay [16] was “inactive” each time. The Potency result in assay [17] is “inactive”. The compound was called inactive in [4], in assay [9], in assay [11] and in assay [13].

For `CCCCC/C=C\C/C=C\CCCCCCCC(=O)OC`, the Potency entry in assay [1], in assay [2], in assay [3], in assay [6], in assay [7] and in [10] was “inactive” in each case. For the same compound, the Potency entry in [12] and in assay [15] was “inactive” throughout. In addition, the call in assay [4], in assay [9] and in assay [11] was inactive. Also, the Potency result is “inactive and 38.9 µM (active)” in [8]; “inactive and 54.9 µM (active)” in assay [14].

For the compound `C=C(C)C(=O)OCCCCCCCCCCCC`, the Potency entry in assay [1], in [2], in [3], in assay [5], in assay [6] and in [7] was “inactive” each time. In addition, the Potency result in assay [8], in [10], in assay [12], in assay [14], in [15] and in assay [16] was “inactive” throughout. In addition, in assay [17], the Potency result is “inactive”. The compound was called inactive in assay [4], in [9], in [11] and in [13].

As to `NCc1cccc(CN)c1`, the Potency entry in assay [1], in assay [2], in assay [3], in [5], in [6] and in [7] was “inactive” throughout. The Potency result in assay [8], in assay [10], in [12], in assay [14], in assay [15] and in [16] was “inactive” each time. In [17], the Potency result was “inactive”. Also, the outcome in [4], in assay [9], in assay [11], in assay [13], in assay [18] and in assay [19] was inactive.

For `CC[Si](OC(C)=O)(OC(C)=O)OC(C)=O`, the Potency result in [1], in [2], in assay [3], in assay [5], in assay [6] and in assay [7] was “inactive” in each case. The Potency result in [8], in assay [10], in assay [12], in assay [14], in assay [15] and in [16] was “inactive” throughout. Moreover, the Potency result in [17] is “inactive”. In addition, the outcome in [4], in assay [9], in assay [11] and in [13] was inactive.

`NCCNCCNCCNCCN`: the Potency result in [1], in assay [2], in [3], in [7], in assay [8] and in assay [10] was “inactive” in each case. The Potency entry in assay [12], in assay [14], in [15] and in [16] was “inactive” each time. Further, the outcome in assay [4], in assay [9], in [11] and in [13] was inactive. In [17], the activity change, negative = inhibition is 2.31% [at 6.95 µM] (inactive).

On to `CCC(=O)O`, for which the Potency result in assay [1], in assay [2], in assay [3], in [5], in assay [6] and in assay [7] was “inactive” throughout. In addition, the Potency result in assay [8], in assay [10], in [12], in assay [14], in assay [15] and in [16] was “inactive” each time. In [17], the Potency entry is “inactive”. Further, the compound was called inactive in assay [4], in [9], in [11] and in assay [13].

As for `CC1Cc2ccccc2N1NC(=O)c1ccc(Cl)c(S(N)(=O)=O)c1` (configuration not stated), the Potency result in [1], in assay [2], in [3], in [5], in assay [6] and in assay [7] was “inactive” each time. Also, the Potency entry in assay [8], in assay [10], in assay [12], in [14] and in assay [15] was “inactive” each time. In addition, the call in [4] was inactive.
